This is part of a sample that, as a whole, favours compounds with a hit. Of some 83,000 tested, about 20% had one in any assay.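 How to read the values: 0–100, growth inhibition (40 = 60% inhibited); 0, no net growth; -100 to 0, cell death (-40 = 40% of starting cells died; -100 = all dead).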 Unmarked numbers belong to inactive results. Activity calls are given as the source filed them. The calls were made as follows: active = growth percent below 10; inactive = the rest.
What follows are compounds tested on 786-0 renal (assay: NCI-60 one-dose screen, 48 h (100 = growth as untreated, 0 = no growth, -100 = all killed)). Details: 10 µM unless noted.
`O=C1NN(c2ccccc2)C(c2ccc(Cl)cc2)N2CCC[C@H]12` (stereo partly drawn) gave a growth of 105%. In the case of `Nc1ccccc1NS(=O)(=O)c1ccc(Cl)cc1`, the growth is reported as 98%. `CCCCCCN1C(=O)CN=C1Nc1ccc2cc3ccc(NC4=NCC(=O)N4CCCCCC)cc3nc2c1` was tested, and the growth was 36.1%. For `Nc1n[nH]c2cccc(C#Cc3cccc(NC(=O)c4cc(N5CCOCC5)cc(C(F)(F)F)c4)c3)c12`, the growth was 57.7%. Compound `Cc1cnc(SCc2ccc(Cl)cc2Cl)nc1Nc1ccc(Cl)c(Cl)c1` has a growth of 92.3%.

The compounds below were run on COLO 205 colon in the same assay as above. Details: 10 µM unless noted.
`COc1ccc(/C=C/C(=O)/C=C(/C=C/c2ccc(OC)c(OC)c2)OB(F)F)cc1OC` was tested, and the growth was -23.2% (active). `COc1cc(/C=C/C(=O)/C=C/c2cc3ccc(Cl)cc3[nH]c2=O)ccc1O` showed a growth of 105%. In the case of `CCCCn1c(=O)c(/C=C/C(=O)/C=C/c2cc3ccccc3n(CCCC)c2=O)cc2ccccc21`, the growth is reported as -22% (active). In the case of `COc1ccc(-c2nc(C#N)c(NCC(c3ccco3)N3CCCC3)o2)cc1` (stereo not drawn), the growth is reported as 19.9%. With `N#C/C(=C/c1ccc(O)c([N+](=O)[O-])c1)c1nc(-c2ccc([N+](=O)[O-])cc2)cs1` the growth was 51.2%. In the case of `C=C1C(=O)O[C@H]2[C@H]1CC/C(COC(=O)CCCCC(=O)OC/C1=C/CC[C@@]3(C)O[C@H]3[C@H]3OC(=O)C(=C)[C@@H]3CC1)=C\CC[C@@]1(C)O[C@@H]21`, the growth is reported as -18.9% (active). `CCOC(=O)c1c(C(F)(F)F)n([O-])c2ccc(Cl)cc2[n+]1=O` was tested, and the growth was -59.2% (active). `COc1ccc(-c2nc(C#N)c(NCC(c3ccc(Cl)cc3)N3CCCCC3)o2)cc1` (stereo not drawn) was tested, and the growth was 87.6%. Compound `O=CN1N=C(c2ccc(Cl)cc2)CC1c1cccc(Nc2ccnc3cc(C(F)(F)F)ccc23)c1` (stereo not drawn) has a growth of 60.1%. Work on `O=C(CCCCCCCCC(=O)Nc1cccc(C2=NCCN2)c1)Nc1cccc(C2=NCCN2)c1` yielded a growth of 92.2%. For `CCOC(=O)C1CCN(S(=O)(=O)/N=C2/NC(=O)NC2=C(Cl)Cl)CC1`, the growth was -69.6% (active). `S=c1ssnc1-c1cc2ccccc2o1` showed a growth of 83.6%. `NS(=O)(=O)c1ccc(C2C3=C(CCCC3=O)OC3=C2C(=O)c2ccccc2C3=O)cc1` (stereo not drawn) was tested, and the growth was -80.3% (active). With `C=C1C(=O)O[C@H]2[C@H]1CCC(/C=N/c1ncc(Br)cc1N)=C\CC[C@@]1(C)O[C@@H]21` the growth was -60% (active). For `C#Cc1ccccc1NC(=O)c1sc2nc3c(cc2c1N)CCCCC3`, the growth was 105%. Work on `NS(=O)(=O)c1ccc(-n2nc(-c3ccccc3)ccc2=O)cc1` yielded a growth of 125%. With `COc1ccc(-c2nnc(N3CCN(C(=O)CN4CCN(c5ccc(OC)cc5)CC4)CC3)nc2-c2ccc(OC)cc2)cc1` the growth was 19%. Work on `N#Cc1ccc(Oc2ccc3ccc(=O)oc3c2)cc1` yielded a growth of 102%. `CC1CCCN(CCCCCOc2ccc3oc4ccccc4c(=O)c3c2)C1` (stereo not drawn) gave a growth of 36.1%. Work on `CS(=O)(=O)O[C@@H]1C(=O)N(c2cc3c4ccccc4ccc3c3ccccc23)[C@H]1c1ccc(F)cn1` yielded a growth of 48.4%. `C=C1C(=O)O[C@H]2[C@H]1CC/C(C=Nc1c(N)cc(F)cc1Br)=C\CC[C@@]1(C)O[C@@H]21` showed a growth of 38.8%. Compound `Cc1ccc(SC2c3ccc(C)cc3Oc3nc(N)c(C#N)c(N)c32)cc1` (stereo not drawn) has a growth of 62.8%. Compound `O=C(Nc1nccs1)c1noc2ccccc12` has a growth of 104%. In the case of `C=C(C)[C@@H]1CC[C@]2(C(=O)OCCCC[P+](c3ccccc3)(c3ccccc3)c3ccccc3)CC[C@]3(C)[C@H](CC[C@@H]4[C@@]5(C)CC[C@H](OC(=O)C(Cl)Cl)C(C)(C)[C@@H]5CC[C@]43C)[C@@H]12`, the growth is reported as -74.4% (active). For `Cc1cc2ccccc2c[n+]1CC(=O)c1ccc(-c2ccccc2)cc1`, the growth was 32.5%. Compound `O=C1Nc2ccc(Cl)cc2/C1=N/c1nc(-c2ccc(F)cc2)cs1` has a growth of 31.4%. In the case of `COc1cc(/C=N/Nc2nc(-c3ccc(F)cc3)c(C#N)c(N3CCOCC3)n2)ccc1O`, the growth is reported as 101%. In the case of `C=C(C)[C@@H]1CC[C@]2(C(=O)N=C=S)CC[C@]3(C)[C@H](CC[C@@H]4[C@@]5(C)CCC(=O)C(C)(C)[C@@H]5CC[C@]43C)[C@@H]12`, the growth is reported as -19.1% (active). With `CC1(C)[C@@H](O)CC[C@]2(C)[C@H]3CC[C@@H]4[C@H]5[C@H](c6cn(-c7ccccc7)nn6)CC[C@]5(CO)CC[C@@]4(C)[C@]3(C)CC[C@@H]12` the growth was 95.2%. `COc1cc(/C=C/C(=O)c2ccc(NC(=O)CSc3nnc(-c4cc(OC)c(OC)c(OC)c4)n3-c3ccccc3)cc2)cc(OC)c1OC` showed a growth of 10.2%. With `O=c1c2ccccc2n(CC(O)CN2CCCC2)c2c(Br)cccc12` (stereo not drawn) the growth was 82.4%. In the case of `COc1cc(-c2cn(-c3ccc(Cl)c(Cl)c3)c(=O)[nH]2)cc(OC)c1OC`, the growth is reported as 105%. For `COC(=O)c1ccc2c(c1)n(Cc1ccc3ccccc3c1)c[n+]2Cc1ccc2ccccc2c1`, the growth was 3.66% (active). With `O=C1NN(c2ccccc2)C(c2ccc(Cl)cc2)N2CCC[C@H]12` (stereo partly drawn) the growth was 108%. For `Nc1ccccc1NS(=O)(=O)c1ccc(Cl)cc1`, the growth was 104%. `CCCCCCN1C(=O)CN=C1Nc1ccc2cc3ccc(NC4=NCC(=O)N4CCCCCC)cc3nc2c1` was tested, and the growth was 40.3%. For `Nc1n[nH]c2cccc(C#Cc3cccc(NC(=O)c4cc(N5CCOCC5)cc(C(F)(F)F)c4)c3)c12`, the growth was 18.2%. In the case of `Cc1cnc(SCc2ccc(Cl)cc2Cl)nc1Nc1ccc(Cl)c(Cl)c1`, the growth is reported as 117%.

Source: PubChem BioAssay (NCI)
